In PubChem BioAssay (NCI) one finds growth data, which are given here for 40 compounds.

Compounds without any hit were thinned out: in the full panel of roughly 83,000, 20% have a hit.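 Single-dose data. Exposure time 48 hours. Values below 10 considered active.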 Calls of active or inactive are those of the source.

One assay relates to A498 renal. The assay is described as follows: NCI-60 one-dose screen, 48 h (100 = growth as untreated, 0 = no growth, -100 = all killed). The following applies: 10 µM unless noted.
Consider `FC(F)(F)c1cc(-c2nnc3n2N=C(N2CCCC2)CS3)cc(C(F)(F)F)c1`, for which the growth is 10.6% (inactive).

For the compound `Clc1ccc(C2=NN(c3ccc(Cl)cc3)C(c3cccc(Nc4ccnc5cc(Cl)ccc45)c3)C2)cc1` (stereo not given), the growth is 89.3% (inactive).

As to `C=CCN(/C=C/CN(CC=C)CC=C)CC=C`, the growth is 91.8% (inactive).

Turning to `COc1ccc(-c2nnc3c4[nH]cnc4ncn23)c(OC)c1`, the growth was 80.4% (inactive).

Take `Cc1ccc(S(=O)(=O)NCCN2c3nc4ccccc4cc3Sc3cc4ccccc4nc32)cc1`: the growth is 149% (inactive).

As for `O=C(CNC(=O)c1cccc2ccccc12)Nc1ccccc1Oc1cccc(O)c1`, the growth was 11.5% [5 µM] (inactive).

For `O=C(/C=C/c1c(-c2ccccc2)[nH]c2ccccc12)S(=O)(=O)c1ccccc1`, the growth was 53.8% (inactive).

As for `O=C(Nc1nc2c(C(F)(F)F)cccc2s1)c1cc(Cl)ccc1O`, the growth is -36.9% (active).

With `CCN(CC)CCOCC[C@H]1CC[C@H]2[C@@H]3[C@H](C)Cc4cc(OS(N)(=O)=O)ccc4[C@H]3CC[C@]12C`, the growth was -91.6% (active).

Turning to `NS(=O)(=O)c1ccc(N2CC(c3nc4ccccc4[nH]3)CC2=O)cc1` (stereo not given), the growth is 110% (inactive).

In the case of `COc1cnc2c(c1)C(=O)c1c-2n(CCCN2CCCC2)c(=O)c2cc(F)ccc12`, the growth was -92.8% (active).

With `COc1ccc(-n2cnc3cc(C(=O)N4CCCCC4)ccc32)cc1`, the growth was 96.3% (inactive).

Consider `COc1cc(-c2n[nH]nc2-c2ccccn2)cc(OC)c1OC`, for which the growth was 118% (inactive).

Consider `COc1cc(C2=NN(C=O)C(c3cccc(Nc4ccnc5cc(Cl)ccc45)c3)C2)cc(OC)c1OC` (stereo not given), for which the growth was 62.5% (inactive).

Take `Cc1sc2nc(NCc3ccccc3)[nH]c(=O)c2c1C`: the growth is 48.9% (inactive).

Regarding `CC(=O)N1N=C(c2ccc(Nc3nc(NCCO)nc(NCCO)n3)cc2)CC1c1ccc(Cl)cc1` (stereo not given), the growth is 102% (inactive).

As for `COc1ccc(N2CCN(CC(=O)N3CCN(c4nnc(-c5ccc(Cl)cc5)c(-c5ccc(Cl)cc5)n4)CC3)CC2)cc1`, the growth is 38.1% (inactive).

In the case of `C1CCC(C(CC2CCCCN2)C2CCCCC2)CC1` (stereo not given), the growth is 51.1% (inactive).

For the compound `Cc1cc2c(cc1C)[n+](Cc1ccc3ccccc3c1)cn2Cc1ccc2ccccc2c1`, the growth is -68% (active).

Regarding `COc1ccc(Oc2ccccc2NC(=O)CNC(=O)c2cccc3ccccc23)cc1`, the growth is 7% [5 µM] (active).

Turning to `COc1cccc(N2CCN(CC(=O)N3CCN(c4nnc(-c5ccc(Cl)cc5)c(-c5ccc(Cl)cc5)n4)CC3)CC2)c1`, the growth was 55.4% (inactive).

For `CC(=O)N1N=C(c2ccc3c(c2)OCO3)CC1c1c(C)nn(-c2ccccc2)c1N(C)Cc1ccccc1` (stereo not given), the growth is 67.4% (inactive).

For the compound `COc1cc(C2CC(C3C(=O)N(C)C(=O)N(C)C3=O)=NN2c2cc(Cl)cc(Cl)c2)cc(OC)c1OC` (stereo not given), the growth is 88.5% (inactive).

`O=C1NC(=O)/C(=C\c2ccco2)S1`: the growth is 75.8% (inactive).

Regarding `COc1ccc2nc(-c3ccc(Cl)cc3)cc(-c3nnc(SCC(=O)Nc4ccc(C(C)=O)cc4)n3-c3ccccc3)c2c1`, the growth was 100% (inactive).

Regarding `O=C(CNC(=O)c1cccc2ccccc12)Nc1ccccc1Cc1ccccc1`, the growth is 38.2% [5 µM] (inactive).

Consider `CCCCc1n(Cc2ccc3ccccc3c2)cc[n+]1Cc1ccc2ccccc2c1`, for which the growth was 0.276% (active).

`COc1cc(C2CC(C3C(=O)N(C)C(=O)N(C)C3=O)=NN2C=O)cc(OC)c1OC` (stereo not given): the growth is 95.1% (inactive).

For `Nc1ncnc2c1CN(Cc1ccccc1)CC2`, the growth is 120% (inactive).

Regarding `CCOC(=O)c1sc(NC(=O)COc2cccc(/C=C3\Cc4ccc(Cl)cc4C3=O)c2)nc1C`, the growth was 133% (inactive).

Turning to `COC(=O)[C@H](CCCCNC(=O)OCc1ccccc1)NC(=O)[C@@H](NC(=O)Nc1cc(C(F)(F)F)cc(C(F)(F)F)c1)C(C)C`, the growth is -5.02% [100 µM] (active).

On to `CCN(CC)c1ccc(C(=C2C=CC(=[N+](CC)Cc3cccc(S(=O)(=O)O)c3)C=C2)c2ccc(N(CC)Cc3cccc(S(=O)(=O)O)c3)cc2)cc1`, for which the growth is 36% (inactive).

Turning to `O=C(CNC(=O)c1cccc2ccccc12)Nc1ccccc1Oc1ccc(O)cc1`, the growth was 17.6% [5 µM] (inactive).

Regarding `COc1cc(C(=O)/C=C/c2cccc(Nc3ccnc4cc(Cl)ccc34)c2)cc(OC)c1OC`, the growth is 78.6% (inactive).

On to `CN1C(=O)C(C2=NN(C=O)C(c3ccc(F)cc3)C2)C(=O)N(C)C1=O` (stereo not given), for which the growth was 96.7% (inactive).

As to `O=CN1N=C(c2ccc(Nc3ccnc4cc(Cl)ccc34)cc2)CC1c1ccc(Cl)cc1` (stereo not given), the growth is 34.6% (inactive).

For the compound `COc1cccc(-c2nc3cc(NC(=O)c4ccc(Cl)c(C#N)c4)ccc3o2)c1`, the growth is 61.6% (inactive).

For another assay, the system named is CCRF-CEM leukemia. Described as above. The following applies: 10 µM unless noted.
Regarding `FC(F)(F)c1cc(-c2nnc3n2N=C(N2CCCC2)CS3)cc(C(F)(F)F)c1`, the growth was 86.4% (inactive).

For `Clc1ccc(C2=NN(c3ccc(Cl)cc3)C(c3cccc(Nc4ccnc5cc(Cl)ccc45)c3)C2)cc1` (stereo not given), the growth is 88.5% (inactive).

Regarding `COc1ccc(-c2nnc3c4[nH]cnc4ncn23)c(OC)c1`, the growth is 12.6% (inactive).

For `Cc1ccc(S(=O)(=O)NCCN2c3nc4ccccc4cc3Sc3cc4ccccc4nc32)cc1`, the growth is 93.7% (inactive).

With `O=C(CNC(=O)c1cccc2ccccc12)Nc1ccccc1Oc1cccc(O)c1`, the growth was 15.1% [5 µM] (inactive).

For `COc1ccc2c(=O)c(OC)c(-c3cc(OC)c(OC)c(OC)c3)oc2c1`, the growth is 93.4% (inactive).

For the compound `COc1cnc2c(c1)C(=O)c1c-2n(CCCN2CCC(O)CC2)c(=O)c2cc(F)ccc12`, the growth was -2.05% (active).

For the compound `O=C(/C=C/c1c(-c2ccccc2)[nH]c2ccccc12)S(=O)(=O)c1ccccc1`, the growth was 30.2% (inactive).

Take `O=C(Nc1nc2c(C(F)(F)F)cccc2s1)c1cc(Cl)ccc1O`: the growth is 10.7% (inactive).

`CCN(CC)CCOCC[C@H]1CC[C@H]2[C@@H]3[C@H](C)Cc4cc(OS(N)(=O)=O)ccc4[C@H]3CC[C@]12C`: the growth is -26.8% (active).

`NS(=O)(=O)c1ccc(N2CC(c3nc4ccccc4[nH]3)CC2=O)cc1` (stereo not given): the growth was 98.3% (inactive).

In the case of `COc1cnc2c(c1)C(=O)c1c-2n(CCCN2CCCC2)c(=O)c2cc(F)ccc12`, the growth is 0.937% (active).

For the compound `COc1ccc(-n2cnc3cc(C(=O)N4CCCCC4)ccc32)cc1`, the growth is 98% (inactive).

Take `COc1cc(-c2n[nH]nc2-c2ccccn2)cc(OC)c1OC`: the growth was 97.7% (inactive).

For `COc1cc(C2=NN(C=O)C(c3cccc(Nc4ccnc5cc(Cl)ccc45)c3)C2)cc(OC)c1OC` (stereo not given), the growth is 53.9% (inactive).

Consider `Cc1sc2nc(NCc3ccccc3)[nH]c(=O)c2c1C`, for which the growth is 58.9% (inactive).

Regarding `CC(=O)N1N=C(c2ccc(Nc3nc(NCCO)nc(NCCO)n3)cc2)CC1c1ccc(Cl)cc1` (stereo not given), the growth is 114% (inactive).

As for `COc1ccc(N2CCN(CC(=O)N3CCN(c4nnc(-c5ccc(Cl)cc5)c(-c5ccc(Cl)cc5)n4)CC3)CC2)cc1`, the growth is 20.6% (inactive).

As to `C1CCC(C(CC2CCCCN2)C2CCCCC2)CC1` (stereo not given), the growth is 4.88% (active).

As to `Cc1cc2c(cc1C)[n+](Cc1ccc3ccccc3c1)cn2Cc1ccc2ccccc2c1`, the growth was -35.1% (active).

As to `COc1ccc(Oc2ccccc2NC(=O)CNC(=O)c2cccc3ccccc23)cc1`, the growth is 15.5% [5 µM] (inactive).

`COc1cccc(N2CCN(CC(=O)N3CCN(c4nnc(-c5ccc(Cl)cc5)c(-c5ccc(Cl)cc5)n4)CC3)CC2)c1`: the growth is 43.2% (inactive).

In the case of `CC(=O)N1N=C(c2ccc3c(c2)OCO3)CC1c1c(C)nn(-c2ccccc2)c1N(C)Cc1ccccc1` (stereo not given), the growth was 69.5% (inactive).

In the case of `COc1ccc(C(=O)/C=C/c2cccc(Nc3ccnc4cc(Cl)ccc34)c2)cc1`, the growth is 37.2% (inactive).

On to `COc1cc(C2CC(C3C(=O)N(C)C(=O)N(C)C3=O)=NN2c2cc(Cl)cc(Cl)c2)cc(OC)c1OC` (stereo not given), for which the growth is 88.3% (inactive).

Take `O=C1NC(=O)/C(=C\c2ccco2)S1`: the growth was 95.9% (inactive).

Turning to `COc1ccc2nc(-c3ccc(Cl)cc3)cc(-c3nnc(SCC(=O)Nc4ccc(C(C)=O)cc4)n3-c3ccccc3)c2c1`, the growth was 108% (inactive).

`O=C(CNC(=O)c1cccc2ccccc12)Nc1ccccc1Cc1ccccc1`: the growth was 20.4% [5 µM] (inactive).

As for `CCCCc1n(Cc2ccc3ccccc3c2)cc[n+]1Cc1ccc2ccccc2c1`, the growth was 6.82% (active).

Consider `COc1cc(C2CC(C3C(=O)N(C)C(=O)N(C)C3=O)=NN2C=O)cc(OC)c1OC` (stereo not given), for which the growth was 82.8% (inactive).

In the case of `Nc1ncnc2c1CN(Cc1ccccc1)CC2`, the growth was 95.5% (inactive).

Consider `CCOC(=O)c1sc(NC(=O)COc2cccc(/C=C3\Cc4ccc(Cl)cc4C3=O)c2)nc1C`, for which the growth is 114% (inactive).

Consider `CCN(CC)c1ccc(C(=C2C=CC(=[N+](CC)Cc3cccc(S(=O)(=O)O)c3)C=C2)c2ccc(N(CC)Cc3cccc(S(=O)(=O)O)c3)cc2)cc1`, for which the growth was 12.4% (inactive).

On to `O=C(CNC(=O)c1cccc2ccccc12)Nc1ccccc1Oc1ccc(O)cc1`, for which the growth is 22.4% [5 µM] (inactive).

For `COc1cc(C(=O)/C=C/c2cccc(Nc3ccnc4cc(Cl)ccc34)c2)cc(OC)c1OC`, the growth is 2.7% (active).

Consider `CN1C(=O)C(C2=NN(C=O)C(c3ccc(F)cc3)C2)C(=O)N(C)C1=O` (stereo not given), for which the growth was 77.4% (inactive).

Regarding `O=CN1N=C(c2ccc(Nc3ccnc4cc(Cl)ccc34)cc2)CC1c1ccc(Cl)cc1` (stereo not given), the growth was 6.48% (active).

On to `COc1cccc(-c2nc3cc(NC(=O)c4ccc(Cl)c(C#N)c4)ccc3o2)c1`, for which the growth was 71.1% (inactive).
